Compound activity from PubChem BioAssay.
This is a sample that favours compounds with a hit; in the whole collection about 3.1% have one here.
12-hLO inh: blocks human 12-lipoxygenase activity. AID 1452. Potency, µM (highest dose often 57.1 µM), for the others: at the highest dose activity change, negative = inhibition, hits mostly inhibitors. purified 12-hLO, xylenol orange hydroperoxide absorbance. 0.12% of 150,000 active; note: potency is the fitted concentration of half-maximal effect; nearly all actives have a fitted effect of over 55% in size
Target sequence (P18054 whole entry, looked up): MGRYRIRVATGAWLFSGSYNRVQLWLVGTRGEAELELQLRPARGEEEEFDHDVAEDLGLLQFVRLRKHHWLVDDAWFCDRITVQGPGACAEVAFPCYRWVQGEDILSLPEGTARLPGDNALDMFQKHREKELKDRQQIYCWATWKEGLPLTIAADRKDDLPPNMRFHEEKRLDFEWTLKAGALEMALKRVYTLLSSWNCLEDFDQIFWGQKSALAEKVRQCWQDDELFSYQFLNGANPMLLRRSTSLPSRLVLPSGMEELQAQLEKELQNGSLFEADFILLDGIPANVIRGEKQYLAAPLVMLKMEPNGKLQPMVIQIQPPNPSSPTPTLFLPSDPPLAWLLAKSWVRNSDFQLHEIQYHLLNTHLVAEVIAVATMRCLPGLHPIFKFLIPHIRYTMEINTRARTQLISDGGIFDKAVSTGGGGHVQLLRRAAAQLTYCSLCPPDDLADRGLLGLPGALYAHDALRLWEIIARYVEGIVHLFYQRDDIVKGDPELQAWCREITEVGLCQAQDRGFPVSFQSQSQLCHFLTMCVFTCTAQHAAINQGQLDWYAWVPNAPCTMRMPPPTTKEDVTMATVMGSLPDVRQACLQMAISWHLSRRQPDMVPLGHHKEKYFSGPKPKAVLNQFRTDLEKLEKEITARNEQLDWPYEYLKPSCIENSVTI
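Hydroperoxide output read as Fe(III)-xylenol orange absorbance, 573-to-405 nm ratio, after 30 min reaction with 40 uM arachidonic acid. Enzyme: 150 nM purified human 12hLO, 15 min compound preincubation; 25 mM Hepes pH 7.0, room temperature.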
15-hLO-2 inh: inhibitors of human 15-lipoxygenase 2 (ALOX15B). purified 15hLO-2, xylenol orange hydroperoxide absorbance. AID 881. Potency, µM (highest dose often 57.1 µM), for inactives: at the top dose activity change, negative = inhibition, actives largely listed as inhibitors. O15296. 0.56% of 110,000 active; note: potency is the fitted concentration of half-maximal effect; nearly all actives have a fitted effect of over 60% in size
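Screening format was qHTS against 50 nM purified 15hLO-2 in Hepes pH 7.5 with detergent. Activity follows hydroperoxide formation from 45 uM arachidonic acid, measured as 573:405 nm absorbance ratio of the ferric-xylenol orange complex.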
PNC assembly inh: perinucleolar compartment assembly inhibition | PC3M PTB-GFP, PNC prevalence imaging, 16 h; hits give low values | activity change (PNC), negative = inhibition, % at 10 µM | 3.1% of 140,000 active;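 active = readout at or below -70, meaning at least 70% loss of cells showing the perinucleolar compartment, a nuclear body marking cancer cells; inconclusive = readout between -30 and a set limit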;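 note: plate controls were DMSO wells for no effect and camptothecin positive control wells for full effect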
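Compounds are pinned in duplicate onto adhered PC3M cells stably expressing GFP-tagged PTB and incubated 16 h at 37 C. Cells are then fixed, nuclei stained with Hoechst, and PNC-positive cells counted.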
An asterisk follows results filed as active; ? = inconclusive; · = not tested or not shown; [ ] = dose if it differs, or a comment. Unless noted, calls come from the whole dose curve; as a rule, active = well fitted curve in the direction sought with a large enough effect; inconclusive = small, poorly fitted or top-dose-only effect, or another doubt; inactive = no such curve, though single readings can be large; an effect the other way counts as inactive or inconclusive. Unless noted, % is set by controls: 0 for no effect and ±100 for the full control effect.

SMILES	12-hLO inh	15-hLO-2 inh	PNC assembly inh
O=C(O)CSc1ncccc1[N+](=O)[O-]	-1%[11.4 µM]	-7%[11.4 µM]	·
COc1ccccc1CNc1ncnc2ccc(-c3ccc(C(=O)N(C)C)cc3)cc12	·	15%	·
CCOC(=O)c1sc2nc(N3CCOCC3)c3c(c2c1N)CCC3	-2%	11%	-96*
c1ccc(-c2nc(-c3cccs3)c(NC3CCCCC3)o2)cc1	0%	·	·
NC(Cc1cnc[nH]1)C(=O)Nc1ccc2ccccc2c1 (centres undefined)	1%	41%	·
CCOC(=O)[C@@H](O)Cc1cnc2ccccc2n1	-1%[11.4 µM]	-15%[11.4 µM]	·
Cc1nc2ccccc2c(=O)n1/N=C/c1ccccn1	-2%	3%	6
O=[N+]([O-])c1ccc(/C=C/c2ccc3cccc([N+](=O)[O-])c3n2)cc1	18%	·	-9
CCOC(=O)CSc1nc2ccccc2n1CC(=O)NC(C)(C)C	0%	-13%	?
COc1cc(C[C@H]2C(=O)OC[C@@H]2Cc2ccc(OC)c(OC)c2)ccc1O	-4%	4%	·
COc1ccccc1NC1=C(Cl)C(=O)N(c2ccccc2)C1=O	-10%	·	-114*
O=C(NCc1cn2ccccc2n1)c1ccccc1	0%	-4%	14
COc1cccc(C(=O)Nc2ccc(NC(=O)C(C)(C)C)cn2)c1	-1%	5%	-84*
C[C@H]1[C@H](C)CC[C@]2(C(=O)O)CC[C@]3(C)C(=CCC4[C@@]5(C)CC[C@H](O)C(C)(C)[C@@H]5CC[C@]43C)[C@H]12 (some centres undefined)	-6%	-12%	·
COc1ccc(CN2CCN(C(=O)c3cc(OC)c(OC)c(OC)c3)CC2)cc1OC	-3%	·	-100*
CNc1ccc(O)cc1	7%	-15%	·
CCCCC1=CC2=C(OC(C)=O)C(=O)C(C)(OC(=O)c3ccco3)C(=O)C2=CO1 (centres undefined)	-1%	·	·
CCOC(=O)c1cnc(SC)nc1Oc1cccc(NC(=O)c2ccc(Cl)cc2)c1	-3%	16%	7
N[C@@H](Cc1ncccn1)C(=O)O	-4%[11.4 µM]	13%[11.4 µM]	·
CC(/C=N/n1c(-c2ccc(Cl)cc2)n[nH]c1=S)=C\c1ccco1	-4%	·	?
CNC(=O)C1(C)C=CCN1C(=O)OC (centres undefined)	-6%	2%	·
C=C[C@@]1(C)CC(=O)[C@@]2(O)[C@@]3(C)[C@@H](O)CCC(C)(C)[C@@H]3[C@H](OC(=O)CCN(C)C)[C@H](OC(C)=O)[C@@]2(C)O1	-3%	14%	·
Cc1cc(C)c2c(N)c(C(=O)NCc3ccco3)sc2n1	3%	·	-98*
CCc1nnc(NC(=O)NCN2C(=O)C3C4C=CC(C4)C3C2=O)s1 (centres undefined)	1%	-8%	14
S=c1nc[nH]c2c1ncn2Cc1ccco1	-1%[11.4 µM]	-1%[11.4 µM]	·
SMILES	12-hLO inh	15-hLO-2 inh	PNC assembly inh
Nc1nc2c(s1)CCc1c-2cnn1-c1ccccc1	?	1µM*	10
CC1(C)CCC2(C(=O)O)CC[C@]3(C)C(=CCC4[C@]5(C)CCC(O)C(C)(C)C5C(O)C[C@]43C)C2C1 (some centres undefined)	-2%	1%	·
COc1ccc(CCNC(=O)c2nc3ncccn3n2)cc1OC	3%	-1%	-107*
Cc1cccc(OCCCCCn2ccnc2)c1	-2%	39%	?
COc1ccc(-c2nc3c(c4c2C[C@H](c2ccccc2)OC4)CN(C(=O)NCCc2c[nH]c4ccccc24)CC3)c(C)c1	0%[11.4 µM]	·	·
CCCn1c(-c2ccc(F)cc2)nc2c(NC(C)CN(C)C)nc(C)nc21 (centres undefined)	-2%	2%	·
CN1CCCC2(CCN(C(=O)c3cccn3C)CC2)C1	-2%	-5%	·
O=C(CSc1nnc(SCc2ccc(Cl)cc2)s1)N/N=C/c1c[nH]c2ccccc12	-1%	·	-83*
CCCC(=O)OC(=O)CCC	1%	-21%	·
Cc1ccccc1-c1cc(N2CCNCC2)ncn1	·	-6%	·
CCOC(=O)Nc1cccc(C(=O)O)c1	-3%	·	-104*
O=C(/C=C1\NC2(CCCC2)Cc2ccccc21)C(=O)N/N=C/c1ccc(O)c(O)c1	0.89µM*	·	6
COc1ccc(NC(=O)CN2CCC(C)CC2)c([N+](=O)[O-])c1	0%	1%	19
CCCC/C=C/C(NC(=O)C(C)(C)C)c1ccccc1 (centres undefined)	3%	-9%	·
CCCCN(c1ccccc1)S(=O)(=O)c1ccc2c(c1)CCN2C(=O)CCC(=O)O	-2%	0%	-83*
O=C(O)[C@H]1CN[C@H](C(=O)O)C1	-6%	-1%	·
Cc1ccc(-c2nc(S(=O)(=O)c3ccc(F)cc3)c(SCC(=O)NCC3CCCO3)o2)cc1 (centres undefined)	12%	·	23
Clc1cc(Cl)c2nc(N3CCCCC3)sc2c1	3%	23%	3
Nc1ccc(Cl)cc1[N+](=O)[O-]	-2%	-4%	·
CC1=CC(C)(C)N(S(=O)(=O)c2ccc(C)cc2)c2ccc(C)cc21	-7%	-6%	-90*
O=c1[nH]c(-c2ccco2)nc2sc3c(c12)CCCC3	-6%	·	-116*
c1ccc(-c2nc(-c3ccco3)cs2)nc1	-12%	-24%	-100*
CC(Cc1ccccc1)C(=O)NCC1CC1 (centres undefined)	2%	-5%	·
COc1cc2c(cc1OC)C(C1C(=O)CC(C)(C)CC1=O)N(C(=O)CCl)CC2 (centres undefined)	4%	·	-80*
N=C(N)SCC(=O)O	-4%[11.4 µM]	10%[11.4 µM]	·
SMILES	12-hLO inh	15-hLO-2 inh	PNC assembly inh
CCOC(=O)N1CCC(NC(=O)C2CCCN(S(=O)(=O)c3ccc4c(c3)oc(=O)n4C)C2)CC1 (centres undefined)	-1%	-1%	-90*
Cc1ccc(C)c(NS(=O)(=O)c2ccc(NC(=O)c3ccco3)cc2)c1	-4%	·	-100*
O=C(/C=C/c1ccccc1)CC(O)(c1ccccc1)C(F)(F)F (centres undefined)	-5%	-7%	-1
N[C@@H]1C(O)OC(CO)C(O)C1O (some centres undefined)	-3%	-3%	·
Cn1c(=O)n(Cc2ccc(F)cc2)c(=O)c2c1nc1n2CCCN1Cc1ccccc1	3%	-11%	?
Cc1cc(NC(=S)N(CCCN2CCOCC2)Cc2ccco2)ccc1Cl	5%	·	-118*
N=C(N)SCCON1C(=O)c2ccccc2C1=O	8%[11.4 µM]	2%[11.4 µM]	·
C[C@H]1CC(C)(C)C[C@@](OCCN2CCCCC2)(c2ccccc2)C1	2%[11.4 µM]	14%[11.4 µM]	·
Cc1cccc(CN2CCN(CC(=O)NCCCN3CCCC3=O)C2=O)c1	-1%	-2%	-111*
